Results from PubChem BioAssay AID1159580 (chemical genetic matrix, 2015).
Out of some 5,500 compounds screened, about 2,000 (36%) were called active. Inconclusive results (about 18%) are left out. Rule as the data show it: active = normalized growth mostly below about 0.91 (no sharp cut-off); inconclusive = no clear call, values can overlap the other calls; inactive = mostly above about 0.92. The list shows a part of the results.

Assay: chemical genetic growth profiling, strain panel (AID 1159580);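 also: tested at 20 µM; growth read once vehicle control cultures reached saturation at 30 °C; 1 = growth at the plate median or of vehicle wells; lower values mean less growth of the strain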
Settings: S. cerevisiae deletion strains, growth OD
[1] = locus YAR019C, strain CDC15, hits give low values
[2] = locus YBL105C, strain PKC1, hits give low values
[3] = locus YBR135W, strain CKS1, hits give low values
[4] = locus YBR136W, strain MEC1, hits give low values
[5] = locus YBR160W, strain CDC28, hits give low values
[6] = locus YDL017W, strain CDC7, hits give low values
[7] = locus YDL028C, strain MPS1, hits give low values
[8] = locus YDL101C, strain DUN1, hits give low values
[9] = locus YDL108W, strain KIN28, hits give low values
[10] = locus YDL132W, strain cdc53, hits give low values
[11] = locus YDL214C, strain PRR2, hits give low values
[12] = locus YDR052C, strain DBF4, hits give low values
[13] = locus YDR054C, strain cdc34, hits give low values
[14] = locus YDR226W, strain ADK1, hits give low values
[15] = locus YDR477W, strain SNF1, hits give low values
[16] = locus YER123W, strain YCK3, hits give low values
[17] = locus YER133W, strain GLC7, hits give low values
[18] = locus YFL009W, strain cdc4, hits give low values
[19] = locus YFL029C, strain CAK1, hits give low values
[20] = locus YFR003C, strain YPI1, hits give low values
[21] = locus YFR019W, strain FAB1, hits give low values
[22] = locus YFR028C, strain CDC14, hits give low values
[23] = locus YGR040W, strain KSS1, hits give low values
[24] = locus YGR052W, strain FMP48, hits give low values
[25] = locus YGR092W, strain DBF2, hits give low values
[26] = locus YHR030C, strain SLT2, hits give low values
[27] = locus YHR079C, strain IRE1, hits give low values
[28] = locus YHR082C, strain KSP1, hits give low values
[29] = locus YHR205W, strain SCH9, hits give low values
[30] = locus YIL147C, strain SLN1, hits give low values
[31] = locus YJL095W, strain BCK1, hits give low values
[32] = locus YJL128C, strain PBS2, hits give low values
[33] = locus YJL157C, strain FAR1, hits give low values
[34] = locus YJR016C, strain ILV3, hits give low values
[35] = locus YJR066W, strain TOR1 (second series), hits give low values
[36] = locus YJR066W, strain TOR1, hits give low values
[37] = locus YKL048C, strain ELM1, hits give low values
[38] = locus YKL067W, strain YNK1, hits give low values
[39] = locus YKL101W, strain HSL1, hits give low values
[40] = locus YKL193C, strain SDS22, hits give low values
[41] = locus YKL203C, strain TOR2, hits give low values
[42] = locus YLR113W, strain HOG1, hits give low values
[43] = locus YLR133W, strain CKI1, hits give low values
[44] = locus YLR403W, strain SFP1, hits give low values
[45] = locus YML070W, strain DAK1, hits give low values
[46] = locus YMR001C, strain CDC5, hits give low values
[47] = locus YMR205C, strain PFK2 (second series), hits give low values
[48] = locus YMR277W, strain FCP1, hits give low values
[49] = locus YNL006W, strain LST8, hits give low values
[50] = locus YNL020C, strain ARK1, hits give low values
[51] = locus YNL161W, strain CBK1, hits give low values
[52] = locus YNL183C, strain NPR1, hits give low values
[53] = locus YNL207W, strain RIO2, hits give low values
[54] = locus YNL222W, strain SSU72, hits give low values
[55] = locus YNL307C, strain MCK1 (second series), hits give low values
[56] = locus YOL078W, strain AVO1, hits give low values
[57] = locus YOL136C, strain PFK27, hits give low values
[58] = locus YOR061W, strain CKA2, hits give low values
[59] = locus YOR119C, strain RIO1, hits give low values
[60] = locus YOR231W, strain MKK1, hits give low values
[61] = locus YOR329C, strain SCD5, hits give low values
[62] = locus YPL031C, strain PHO85, hits give low values
[63] = locus YPL153C, strain RAD53, hits give low values
[64] = locus YPL204W, strain HRR25, hits give low values
[65] = locus YPL209C, strain IPL1, hits give low values
[66] = locus YPL256C, strain CLN2, hits give low values
[67] = locus YPR025C, strain CCL1, hits give low values
[68] = locus YPR106W, strain ISR1, hits give low values
[69] = locus YPR111W, strain DBF20, hits give low values
[70] = strain NNK1, hits give low values
[71] = strain TSCII, hits give low values

Measured: normalized growth

COC(=O)c1ccc(Oc2c(C(F)(F)F)oc3cc(O)ccc3c2=O)cc1
inactive: [1] 0.976 | [2] 0.976 | [3] 0.975 | [4] 0.974 | [5] 0.986 | [6] 0.977 | [7] 0.979 | [8] 0.982 | [9] 0.976 | [10] 0.961 | [11] 0.949 | [12] 0.984 | [13] 0.959 | [14] 0.964 | [15] 0.948 | [16] 0.924 | [17] 0.929 | [18] 0.969 | [19] 0.976 | [20] 0.974 | [21] 0.938 | [22] 0.965 | [23] 0.941 | [24] 0.962 | [25] 0.948 | [26] 0.902 | [27] 0.926 | [28] 1.01 | [29] 0.949 | [30] 0.978 | [31] 0.904 | [32] 0.941 | [33] 0.936 | [34] 0.974 | [35] 0.93 | [36] 1.01 | [37] 0.968 | [38] 0.956 | [39] 0.945 | [40] 0.967 | [41] 1.01 | [42] 0.869 | [43] 0.95 | [44] 0.938 | [45] 0.934 | [46] 0.972 | [47] 0.969 | [48] 0.978 | [49] 0.972 | [50] 0.949 | [51] 0.962 | [52] 1.02 | [53] 0.969 | [54] 0.979 | [55] 0.95 | [56] 0.97 | [57] 0.933 | [58] 0.968 | [59] 1.02 | [60] 0.967 | [61] 0.975 | [62] 0.94 | [63] 0.935 | [64] 0.95 | [65] 0.971 | [66] 0.9 | [67] 0.98 | [68] 0.979 | [69] 0.979 | [70] 0.973 | [71] 0.96

CC(=O)Oc1ccc2c(=O)c(Oc3ccc(Cl)cc3)c(C)oc2c1
inactive: [1] 0.969 | [2] 0.964 | [3] 0.968 | [4] 0.954 | [5] 0.962 | [6] 0.963 | [7] 0.956 | [8] 0.951 | [9] 0.958 | [10] 0.96 | [11] 0.938 | [12] 0.959 | [13] 0.96 | [14] 0.957 | [15] 0.945 | [16] 0.918 | [17] 0.939 | [18] 0.97 | [19] 0.964 | [20] 0.968 | [21] 0.979 | [22] 0.963 | [23] 0.953 | [24] 0.887 | [25] 0.692 | [27] 0.897 | [28] 0.917 | [29] 0.776 | [30] 0.947 | [31] 0.7 | [32] 0.923 | [33] 0.973 | [34] 0.964 | [35] 0.953 | [36] 0.896 | [37] 0.933 | [38] 0.94 | [39] 0.908 | [40] 0.953 | [41] 0.968 | [43] 0.952 | [44] 0.887 | [45] 0.921 | [46] 0.961 | [47] 0.935 | [48] 0.969 | [49] 0.985 | [50] 0.952 | [51] 0.965 | [52] 0.875 | [53] 0.953 | [54] 0.97 | [55] 0.808 | [56] 0.95 | [57] 0.933 | [58] 0.959 | [59] 0.995 | [60] 0.834 | [61] 0.961 | [62] 0.935 | [63] 0.954 | [64] 0.943 | [65] 0.96 | [66] 0.909 | [67] 0.965 | [68] 0.955 | [69] 0.941 | [70] 0.94 | [71] 0.964
active: [26] 0.802 | [42] 0.768
